Of roughly 7,900 targets only a part is listed; those with a hit were picked by preference. About 0.6% of all pairs of compound and target were hits.
What was measured:
Assay in all cases: log2 fold change, soluble protein after heating vs DMSO (PISA); higher = thermal stabilisation; K562 cells, 10 uM, 30 min; active = over 0.2 and 3.5 SD of the protein, either way, in both replicates (recomputed)
[1] = compound: CC[C@@H]1C(=O)N(C)c2cnc(Nc3ccc(C(=O)NC4CCN(C)CC4)cc3OC)nc2N1C1CCCC1
Summary of the method: (§1)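 Quantification of soluble protein used TMTpro 16plex LC-MS/MS, with channel sums equalised. Samples were the supernatant after 21,000xg for 90 min of pooled aliquots from K562 cells (2×10^6 cells/mL) treated with 10 μM compound for 30 min, heated for 3 min over 48°C-58°C, and extracted in PBS with 0.5% NP-40 at 4°C. Values, from duplicates, describe thermal stability against control samples on a log2 fold-change scale.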

[2] = compound: CC[C@@H]1C(=O)N(C)c2cnc(Nc3ccc(C(=O)N[C@H]4CC[C@H](N5CCN(CC6CC6)CC5)CC4)cc3OC)nc2N1C(C)C [volasertib]
Summary of the method: as §1

[3] = compound: CC[C@H](C)N1C=C(C2=C(C=C(C=C21)C3=CN=C(C=C3)N4CCNCC4)C(=O)NCC5=C(C=C(NC5=O)C)C)C
Summary of the method: as §1

[4] = compound: CC[C@H](C)[C@@H](C(=O)N[C@@H]([C@@H](C)O)C(=O)N[C@@H](CC(C)C)C(=O)[C@]1(CO1)C)NC(=O)[C@H]([C@@H](C)CC)N(C)C(=O)C [epoxomicin]
Summary of the method: as §1

[5] = compound: CCn1c(C(=O)N(C2CC2)C2CC2)cc2c3c(ncn3C)c(Nc3cc(C)n(C)n3)nc21
Summary of the method: as §1

[6] = compound: CCn1cc(-c2ccnc3[nH]c(-c4cccc(CN(C)C)c4)cc23)c(-c2ccc(NC(=O)N(C)C)cc2)n1
Summary of the method: as §1

[7] = compound: CN(C)CC(=O)Nc1ccc2[nH]c(=O)c3ccccc3c2c1
Summary of the method: as §1

[8] = compound: CN(CCOC1=CC=C(C=C1)C[C@H]2C(=O)NC(=O)S2)C3=CC=CC=N3 (racemic) [rosiglitazone]
Summary of the method: as §1

[9] = compound: CN1C2=C(C3=C1C(=O)N(N=C3)CC4=CC(=CC=C4)N)SC(=C2)S(=O)C
Summary of the method: as §1

[10] = compound: CN1CCC(CNc2ccc3ncc(-c4cccc(OC(F)(F)F)c4)n3n2)CC1
Summary of the method: as §1

[11] = compound: CN1CCN(CCOc2cc(OC3CCOCC3)c3c(Nc4c(Cl)ccc5c4OCO5)ncnc3c2)CC1 [saracatinib]
Summary of the method: as §1

[12] = compound: CN1CCN(c2nc(C3=C(c4c[nH]c5ccccc45)C(=O)NC3=O)c3ccccc3n2)CC1 [sotrastaurin]
Summary of the method: as §1

[13] = compound: CN1CC[C@H](c2c(O)cc(O)c3c(=O)cc(-c4ccccc4Cl)oc23)[C@H](O)C1 [alvocidib]
Summary of the method: as §1

[14] = compound: CN1CCc2c(c3ccccc3n2Cc2ccc(C(=O)NO)cc2)C1 [Tubastatin A]
Summary of the method: as §1

[15] = compound: CNC(=O)C1=CC=CC=C1NC2=NC(=NC=C2Cl)NC3=C(C=C(C=C3)N4CCOCC4)OC
Summary of the method: as §1

[16] = compound: CNC(=O)c1ccc(Nc2ncc(C(F)(F)F)c(NCc3nccnc3N(C)S(C)(=O)=O)n2)cc1 [defactinib]
Summary of the method: as §1

[17] = compound: CNCc1ccc(-c2[nH]c3cc(F)cc4c3c2CCNC4=O)cc1 [rucaparib]
Summary of the method: as §1

[18] = compound: CNc1nc(-c2ccc3c(N)n[nH]c3c2)cc(N2C[C@@H](C(=O)NC3CCCCC3)CC[C@H]2C)n1
Summary of the method: as §1

[19] = compound: COC(=O)N[C@@H](C)CNc1nccc(-c2cn(C(C)C)nc2-c2cc(Cl)cc(NS(C)(=O)=O)c2F)n1 [encorafenib]
Summary of the method: as §1

[20] = compound: COC(=O)[C@H](CCSC)NC(=O)C1=C(C=C(C=C1)NC[C@H](CS)N)C2=CC=CC=C2
Summary of the method: as §1

Measured: log2 fold change

LPIN3 isoform 2 (UniProt Q9BQK8)
Chain of UniProt Q9BQK8 (Q9BQK8 whole entry, looked up): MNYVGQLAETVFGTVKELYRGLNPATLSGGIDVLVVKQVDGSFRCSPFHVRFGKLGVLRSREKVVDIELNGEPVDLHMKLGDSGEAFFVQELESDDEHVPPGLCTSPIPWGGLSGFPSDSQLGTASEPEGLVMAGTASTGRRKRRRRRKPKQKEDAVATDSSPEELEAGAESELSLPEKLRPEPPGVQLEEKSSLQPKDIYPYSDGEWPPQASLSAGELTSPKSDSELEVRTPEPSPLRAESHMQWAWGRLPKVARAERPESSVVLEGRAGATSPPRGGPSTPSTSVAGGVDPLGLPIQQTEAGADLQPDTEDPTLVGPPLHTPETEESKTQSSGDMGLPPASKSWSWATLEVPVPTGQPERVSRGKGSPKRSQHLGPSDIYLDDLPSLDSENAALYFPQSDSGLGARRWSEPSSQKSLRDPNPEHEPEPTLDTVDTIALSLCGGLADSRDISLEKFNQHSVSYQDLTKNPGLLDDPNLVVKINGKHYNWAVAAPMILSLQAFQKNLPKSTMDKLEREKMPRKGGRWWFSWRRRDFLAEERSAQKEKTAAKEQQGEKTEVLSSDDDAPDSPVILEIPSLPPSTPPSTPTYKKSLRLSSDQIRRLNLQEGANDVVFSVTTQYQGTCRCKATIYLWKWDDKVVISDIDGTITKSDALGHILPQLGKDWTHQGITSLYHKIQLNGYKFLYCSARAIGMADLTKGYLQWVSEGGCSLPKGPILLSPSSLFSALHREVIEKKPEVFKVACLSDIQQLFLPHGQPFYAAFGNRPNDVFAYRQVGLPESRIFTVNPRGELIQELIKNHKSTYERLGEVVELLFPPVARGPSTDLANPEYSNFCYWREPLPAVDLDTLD
active: [10] -0.27
inactive: [1] 0.016 | [2] -0.015 | [3] 0.04 | [4] 0.073 | [5] -0.048 | [6] -0.078 | [7] -0.054 | [8] 0.135 | [9] 0.002 | [11] -0.101 | [12] 0.171 | [13] -0.074 | [14] 0.093 | [15] -0.087 | [16] -0.022 | [17] 0.049 | [18] 0.049 | [19] 0.051 | [20] -0.012

KLC2 (UniProt Q9H0B6)
Chain of UniProt Q9H0B6 (Q9H0B6 whole entry, looked up): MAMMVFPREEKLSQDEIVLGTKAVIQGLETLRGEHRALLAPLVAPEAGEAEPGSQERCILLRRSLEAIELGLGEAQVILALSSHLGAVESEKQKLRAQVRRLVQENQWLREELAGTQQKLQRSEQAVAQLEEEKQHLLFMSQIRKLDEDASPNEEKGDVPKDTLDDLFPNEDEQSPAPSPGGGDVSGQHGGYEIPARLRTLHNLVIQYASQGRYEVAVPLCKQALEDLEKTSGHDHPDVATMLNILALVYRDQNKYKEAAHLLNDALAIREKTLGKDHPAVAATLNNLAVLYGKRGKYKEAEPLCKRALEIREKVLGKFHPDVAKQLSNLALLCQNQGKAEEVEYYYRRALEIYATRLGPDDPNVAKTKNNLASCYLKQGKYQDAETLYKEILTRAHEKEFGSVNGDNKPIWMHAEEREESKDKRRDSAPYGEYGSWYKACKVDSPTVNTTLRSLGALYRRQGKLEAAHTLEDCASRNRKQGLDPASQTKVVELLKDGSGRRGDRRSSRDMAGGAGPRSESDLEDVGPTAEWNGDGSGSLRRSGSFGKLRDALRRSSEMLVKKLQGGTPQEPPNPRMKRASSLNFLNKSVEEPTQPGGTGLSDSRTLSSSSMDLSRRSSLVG
inactive: [1] -0.03 | [2] -0.059 | [3] 0.038 | [4] 0.015 | [5] -0.046 | [6] 0.02 | [7] -0.003 | [8] 0.057 | [9] -0.013 | [10] -0.131 | [11] -0.107 | [12] -0.032 | [13] -0.095 | [14] 0.086 | [15] -0.017 | [16] -0.13 | [17] 0.001 | [18] 0.051 | [19] 0.036 | [20] -0.051

IRF3 (UniProt Q14653)
inactive: [1] -0.05 | [2] -0.1 | [3] -0.052 | [4] -0.035 | [5] -0.02 | [6] -0.037 | [7] 0.018 | [8] 0.024 | [9] -0.024 | [10] -0.045 | [11] 0.061 | [12] -0.043 | [13] -0.07 | [14] 0 | [15] 0.006 | [16] -0.062 | [17] -0.057 | [18] -0.01 | [19] 0.014 | [20] -0.014

IWS1 (UniProt Q96ST2)
inactive: [1] 0.048 | [2] 0.034 | [3] 0.029 | [4] 0.006 | [5] -0.14 | [6] 0.021 | [7] 0.046 | [8] 0.029 | [9] 0 | [10] -0.054 | [11] -0.042 | [12] 0.021 | [14] 0.04 | [15] -0.054 | [16] 0.035 | [17] 0.032 | [18] -0.034 | [19] -0.1 | [20] -0.127
active: [13] 0.336

LMNB1 (UniProt P20700)
inactive: [1] -0.045 | [3] 0.023 | [4] 0.037 | [5] -0.021 | [6] 0.115 | [7] 0.034 | [8] -0.049 | [9] -0.034 | [10] 0.026 | [11] 0.029 | [12] -0.11 | [13] -0.173 | [14] -0.016 | [15] 0.007 | [16] -0.166 | [17] -0.035 | [18] -0.095 | [19] 0.016 | [20] 0.032
active: [2] -0.308

LEO1 (UniProt Q8WVC0)
active: [2] -0.402
inactive: [1] -0.021 | [3] -0.013 | [4] -0.001 | [5] -0.007 | [6] -0.051 | [7] 0.121 | [8] 0.006 | [9] -0.033 | [10] -0.048 | [11] -0.047 | [12] -0.085 | [13] -0.137 | [14] 0.061 | [15] -0.039 | [16] -0.211 | [17] -0.151 | [18] -0.055 | [19] -0.033 | [20] -0.082

INPP1 (UniProt P49441)
Chain of UniProt P49441 (P49441 whole entry, looked up): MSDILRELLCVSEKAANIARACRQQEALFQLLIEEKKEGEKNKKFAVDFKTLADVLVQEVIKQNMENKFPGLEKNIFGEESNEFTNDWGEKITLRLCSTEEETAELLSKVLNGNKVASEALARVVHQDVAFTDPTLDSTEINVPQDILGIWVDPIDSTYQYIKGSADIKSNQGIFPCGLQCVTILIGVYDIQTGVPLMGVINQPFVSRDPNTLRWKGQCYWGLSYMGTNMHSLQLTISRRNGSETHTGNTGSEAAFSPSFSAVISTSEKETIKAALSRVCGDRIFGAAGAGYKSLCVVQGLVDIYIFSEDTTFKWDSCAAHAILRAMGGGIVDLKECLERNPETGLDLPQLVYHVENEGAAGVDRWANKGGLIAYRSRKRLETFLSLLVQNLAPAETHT
active: [10] -0.296
inactive: [1] 0.011 | [2] -0.042 | [3] 0.028 | [4] 0.052 | [5] 0.005 | [6] -0.011 | [7] -0.047 | [8] 0.002 | [9] 0.014 | [11] 0.071 | [12] 0 | [13] -0.011 | [14] 0.061 | [15] 0.044 | [16] -0.032 | [17] -0.029 | [18] 0.048 | [19] 0.038 | [20] -0.038

KEL (UniProt P23276)
Chain of UniProt P23276 (P23276 whole entry, looked up): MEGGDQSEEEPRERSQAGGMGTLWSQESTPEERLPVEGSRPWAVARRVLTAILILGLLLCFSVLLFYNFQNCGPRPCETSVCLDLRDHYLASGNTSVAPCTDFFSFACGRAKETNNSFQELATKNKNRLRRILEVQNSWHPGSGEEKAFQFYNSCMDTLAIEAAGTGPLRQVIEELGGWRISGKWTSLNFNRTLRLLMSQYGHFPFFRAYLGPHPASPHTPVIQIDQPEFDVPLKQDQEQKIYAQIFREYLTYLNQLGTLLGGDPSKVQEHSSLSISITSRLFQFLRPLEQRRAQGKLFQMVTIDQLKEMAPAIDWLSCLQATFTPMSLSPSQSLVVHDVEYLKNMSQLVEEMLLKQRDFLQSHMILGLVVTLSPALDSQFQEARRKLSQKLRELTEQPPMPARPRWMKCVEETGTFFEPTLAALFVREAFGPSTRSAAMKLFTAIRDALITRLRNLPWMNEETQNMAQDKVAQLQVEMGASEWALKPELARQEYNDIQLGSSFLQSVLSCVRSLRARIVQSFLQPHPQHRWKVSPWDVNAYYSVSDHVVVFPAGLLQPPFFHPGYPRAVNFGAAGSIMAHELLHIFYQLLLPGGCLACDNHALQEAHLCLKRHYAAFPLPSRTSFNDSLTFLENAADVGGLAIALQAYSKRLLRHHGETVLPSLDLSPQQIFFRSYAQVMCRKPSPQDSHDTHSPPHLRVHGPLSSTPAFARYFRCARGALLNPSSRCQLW
inactive: [1] 0.195 | [2] -0.085 | [3] -0.085 | [4] 0.063 | [5] 0.033 | [6] -0.013 | [7] -0.007 | [8] 0.024 | [9] 0.018 | [10] 0.088 | [11] 0.09 | [12] -0.009 | [13] -0.044 | [14] 0.004 | [15] -0.091 | [16] -0.038 | [17] 0.006 | [18] -0.026 | [19] -0.061 | [20] 0.03

LARP4 isoform 4 (UniProt Q71RC2)
Chain of UniProt Q71RC2 (Q71RC2 whole entry, looked up): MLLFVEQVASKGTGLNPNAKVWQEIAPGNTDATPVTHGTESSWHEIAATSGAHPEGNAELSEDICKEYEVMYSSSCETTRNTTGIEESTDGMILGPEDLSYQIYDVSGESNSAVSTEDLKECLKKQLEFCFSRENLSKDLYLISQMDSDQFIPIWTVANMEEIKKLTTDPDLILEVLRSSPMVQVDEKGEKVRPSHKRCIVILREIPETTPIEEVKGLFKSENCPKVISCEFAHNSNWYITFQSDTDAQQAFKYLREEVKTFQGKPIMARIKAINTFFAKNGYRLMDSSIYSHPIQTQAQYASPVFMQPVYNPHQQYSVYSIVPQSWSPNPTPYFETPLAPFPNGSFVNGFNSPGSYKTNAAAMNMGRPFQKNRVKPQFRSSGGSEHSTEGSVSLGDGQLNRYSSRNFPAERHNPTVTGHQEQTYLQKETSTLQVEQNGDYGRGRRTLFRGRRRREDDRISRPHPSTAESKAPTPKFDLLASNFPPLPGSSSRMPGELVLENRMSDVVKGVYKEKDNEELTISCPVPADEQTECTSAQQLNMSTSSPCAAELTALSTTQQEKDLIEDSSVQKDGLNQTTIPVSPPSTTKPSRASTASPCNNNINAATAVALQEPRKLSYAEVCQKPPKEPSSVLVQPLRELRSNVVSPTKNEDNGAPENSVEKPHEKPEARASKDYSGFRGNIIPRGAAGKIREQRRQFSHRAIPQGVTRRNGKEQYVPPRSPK
inactive: [1] -0.016 | [2] -0.351 | [3] 0.117 | [4] -0.107 | [5] 0.005 | [6] 0.07 | [7] 0.009 | [8] 0.018 | [9] 0.137 | [10] -0.252 | [11] -0.066 | [12] -0.051 | [13] 0.031 | [14] 0.041 | [15] 0.047 | [16] -0.036 | [17] 0.257 | [18] 0.059 | [19] 0.086 | [20] -0.014

MAPKAPK5 (UniProt Q8IW41)
inactive: [1] 0.009 | [2] -0.007 | [3] -0.023 | [4] 0.045 | [5] -0.092 | [6] -0.132 | [7] -0.123 | [8] -0.046 | [9] -0.112 | [10] -0.033 | [11] 0.008 | [12] -0.028 | [13] 0.062 | [14] 0.036 | [15] -0.02 | [16] -0.032 | [17] 0.095 | [18] -0.039 | [19] -0.016 | [20] 0

MAST4 (UniProt O15021)
inactive: [1] -0.059 | [2] -0.22 | [3] 0.073 | [4] 0.048 | [5] 0.056 | [6] -0.102 | [7] -0.009 | [8] 0.067 | [9] -0.115 | [10] -0.384 | [11] 0.006 | [12] -0.103 | [13] -0.065 | [14] 0.012 | [15] -0.087 | [16] -0.149 | [17] -0.101 | [18] -0.006 | [19] 0.042 | [20] -0.017

LSR (UniProt Q86X29)
Chain of UniProt Q86X29 (Q86X29 whole entry, looked up): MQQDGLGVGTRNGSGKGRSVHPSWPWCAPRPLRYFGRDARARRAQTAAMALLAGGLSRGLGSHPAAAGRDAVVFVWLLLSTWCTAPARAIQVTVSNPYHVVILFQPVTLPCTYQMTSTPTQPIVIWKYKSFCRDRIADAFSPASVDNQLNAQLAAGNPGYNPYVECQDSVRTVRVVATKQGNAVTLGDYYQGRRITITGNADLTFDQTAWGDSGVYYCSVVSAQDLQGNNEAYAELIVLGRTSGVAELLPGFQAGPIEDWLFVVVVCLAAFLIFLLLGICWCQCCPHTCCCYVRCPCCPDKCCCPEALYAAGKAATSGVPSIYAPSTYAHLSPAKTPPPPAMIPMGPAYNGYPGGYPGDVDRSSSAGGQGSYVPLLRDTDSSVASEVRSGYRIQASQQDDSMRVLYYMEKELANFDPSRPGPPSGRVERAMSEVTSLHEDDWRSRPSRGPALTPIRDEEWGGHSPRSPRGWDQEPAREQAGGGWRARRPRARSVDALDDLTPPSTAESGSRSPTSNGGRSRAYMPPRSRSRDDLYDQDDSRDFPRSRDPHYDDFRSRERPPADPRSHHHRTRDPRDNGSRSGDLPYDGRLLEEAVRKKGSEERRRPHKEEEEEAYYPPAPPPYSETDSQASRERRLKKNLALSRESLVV
inactive: [1] 0.109 | [2] 0.068 | [3] -0.02 | [4] -0.021 | [5] -0.013 | [6] 0.011 | [7] -0.033 | [8] 0.011 | [9] -0.001 | [11] -0.003 | [12] 0.023 | [13] -0.018 | [14] 0.012 | [15] -0.074 | [16] -0.053 | [17] -0.023 | [18] 0.095 | [19] 0.042 | [20] 0.031
active: [10] 0.214

LNPEP (UniProt Q9UIQ6)
inactive: [1] 0.004 | [2] -0.182 | [3] -0.016 | [4] 0.014 | [5] 0.016 | [6] -0.02 | [7] 0.012 | [8] 0.016 | [9] -0.025 | [10] 0.024 | [11] 0.048 | [12] 0.037 | [13] 0.01 | [14] -0.001 | [15] -0.01 | [16] -0.054 | [17] -0.014 | [18] -0.02 | [19] -0.008 | [20] 0.012

MGST1 (UniProt P10620)
Chain of UniProt P10620 (P10620 whole entry, looked up): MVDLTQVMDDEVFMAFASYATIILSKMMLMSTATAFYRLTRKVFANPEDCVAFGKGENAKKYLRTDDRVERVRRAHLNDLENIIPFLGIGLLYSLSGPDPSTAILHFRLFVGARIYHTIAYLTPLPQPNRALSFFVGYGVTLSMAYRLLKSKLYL
inactive: [1] 0.037 | [2] 0.039 | [3] -0.043 | [4] 0.003 | [5] -0.025 | [6] -0.158 | [7] 0.012 | [8] -0.037 | [9] -0.079 | [10] 0.086 | [11] 0.042 | [12] -0.013 | [13] 0.01 | [14] -0.174 | [15] 0.009 | [16] -0.037 | [17] 0.003 | [18] 0.021 | [19] -0.147 | [20] 0.018

LTV1 (UniProt Q96GA3)
inactive: [1] 0.09 | [2] 0.004 | [3] 0.06 | [4] -0.109 | [5] 0.021 | [6] 0.023 | [7] -0.049 | [8] -0.032 | [9] 0.189 | [10] 0.104 | [11] -0.09 | [12] -0.037 | [13] 0.151 | [14] 0.16 | [15] 0.083 | [16] 0.145 | [17] 0.074 | [18] 0.081 | [19] 0.109 | [20] -0.061

KIF2C (UniProt Q99661)
Chain of UniProt Q99661 (Q99661 whole entry, looked up): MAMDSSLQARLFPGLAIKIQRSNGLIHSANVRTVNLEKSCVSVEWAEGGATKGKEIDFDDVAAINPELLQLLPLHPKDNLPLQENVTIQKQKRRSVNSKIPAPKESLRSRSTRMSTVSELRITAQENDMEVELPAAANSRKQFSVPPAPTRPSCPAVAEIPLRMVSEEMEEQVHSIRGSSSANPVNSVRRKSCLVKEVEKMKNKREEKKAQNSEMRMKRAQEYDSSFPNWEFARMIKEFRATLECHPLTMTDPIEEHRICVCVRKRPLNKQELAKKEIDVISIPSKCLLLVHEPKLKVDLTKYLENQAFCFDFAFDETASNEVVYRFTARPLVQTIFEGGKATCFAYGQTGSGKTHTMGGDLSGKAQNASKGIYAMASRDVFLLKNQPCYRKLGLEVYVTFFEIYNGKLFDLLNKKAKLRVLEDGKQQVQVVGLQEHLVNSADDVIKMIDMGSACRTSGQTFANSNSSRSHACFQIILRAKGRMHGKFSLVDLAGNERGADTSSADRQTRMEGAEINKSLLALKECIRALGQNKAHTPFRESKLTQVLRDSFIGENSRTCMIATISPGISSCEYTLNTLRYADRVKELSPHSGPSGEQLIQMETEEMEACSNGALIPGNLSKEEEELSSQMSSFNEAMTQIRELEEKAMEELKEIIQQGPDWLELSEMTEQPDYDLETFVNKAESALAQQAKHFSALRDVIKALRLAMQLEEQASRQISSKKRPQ
active: [2] -0.357
inactive: [1] -0.037 | [3] 0.084 | [4] 0.019 | [5] -0.042 | [6] -0.063 | [7] 0.09 | [8] 0.057 | [9] 0.003 | [10] -0.06 | [11] 0.003 | [12] -0.048 | [13] -0.019 | [14] 0.024 | [15] -0.017 | [16] -0.051 | [17] 0.019 | [18] 0.064 | [19] 0.142 | [20] -0.092

From the supplement of paper PMC10849652
